GalR3 antagonist: blocks the human galanin receptor 3. 0.44% of 360,000 active. inhibition, % at 3 µM. HEK293 GalR3-CNG cAMP membrane potential fluorescence; galR3 body fused to GalR1 C-terminus. AID 651719. O60755;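 active means inhibition above the screen-wide average plus 3 SD, cut at about 13% in these data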;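 further: forskolin and galanin both at EC90 stimulate the cells; cAMP rise reported by CNG channel membrane potential dye signal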
NR5A2 inv ag: inverse agonists of human LRH-1 (NR5A2); 0.13% of 360,000 active; inhibition, % at 3.6 µM; O00482; AID 602396; HEK293T StAR-luciferase reporter, LRH-1 transfected, 24 h;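 active means inhibition above the mean inhibition of all tested compounds plus 3 SD, cut at about 73% in these data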
SRC1 inh: human NCOA1 inhibition | AID 588354 | 0.12% of 360,000 active | Q15788 | HEK293 GAL4-SRC1 luciferase reporter, luminescence | inhibition, % at 3.6 µM;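 active means inhibition above the campaign mean plus 3 SD, with each screening campaign given its own cutoff, cut at about 60% in these data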
SRC2 inh: human SRC2 (NCOA2) inhibition; inhibition, % at 9 µM; Q15596; 0.17% of 370,000 active; HEK293 GAL4-SRC2 luciferase reporter, luminescence;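 active means inhibition above the mean inhibition of all tested compounds plus 3 SD, set per campaign, cut at about 52% in these data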
COUP-TFII inh: inhibitors of human COUP-TFII (NR2F2); P24468; HEK293T NGFI-A luciferase reporter, luminescence; inhibition, % at 8.6 µM; 0.7% of 370,000 active;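 active means inhibition above a per-plate cutoff, mean inhibition of test wells between control levels plus 3 SD, cut at about 38% in these data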;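 further: cells cotransfected with COUP-TFII expression vector driving the NGFI-A reporter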
SRC3 inh: inhibitors of human steroid receptor coactivator 3 (SRC3); Q9Y6Q9; HEK293 GAL4-SRC3 luciferase reporter, luminescence; inhibition, % at 3.6 µM; 0.17% of 360,000 active;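 active means inhibition above a per-campaign cutoff, the mean of all compounds plus 3 SD, cut at about 60% in these data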;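 further: higher means less SRC3-driven luciferase light from the GAL4 reporter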
GalR3 conf: GalR3 (human) antagonism, confirmation. shares compounds with GalR3 antagonist. HEK293 GalR3 CNG cAMP biosensor, membrane potential fluorescence; galR3 fused to GalR1 carboxy tail; challenged with forskolin and galanin at EC90. inhibition, % at 3 µM. 59% of 1,600 active. AID 652245;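 active means inhibition above the primary screen's cutoff, the mean inhibition of all screened compounds plus 3 SD, cut at about 13% in these data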
CNG parental: parental cell agonism counter-screen for GalR3 antagonists. shares compounds with GalR3 antagonist. HEK293-CNG parental cells, cAMP membrane potential fluorescence; normalised: DMSO wells 0%, forskolin wells 100%. activation, % at 3 µM. 10% of 1,600 active. AID 652268; in the data active means activation above about 1.3%
Large screens that a line does not name were inactive (follow-up assays come after a bar, where shown). Only some compounds are listed: those with a hit (about 1.1% of all), similar ones and a draw of the others.

CCNC(=S)Nc1ccc(-c2nc3ccccc3[nH]2)cc1	none
COCCCN1C(=O)c2ccc(C(=O)OCC(=O)N(C)c3ccccc3)cc2C1=O	none (no result: GalR3 antagonist) | GalR3 conf inactive | CNG parental inactive
CCC(C)(C)n1nnnc1C(C(C)C)N(CCCO)Cc1cc2cc(C)ccc2[nH]c1=O (stereo not drawn)	none
O=C(Cn1nc(C(=O)O)c2ccccc2c1=O)Nc1cccc(S(=O)(=O)N2CCCCC2)c1	GalR3 antagonist 13 | GalR3 conf 58 | CNG parental inactive
OCc1ccccc1O[C@@H]1O[C@H](CO)[C@@H](O)[C@H](O)[C@H]1O	none
CC(C)[C@H](NC(=O)c1c(F)cccc1F)C(=O)N1CCN(c2ccc(F)cc2)CC1	GalR3 antagonist 12.9 | GalR3 conf inactive | CNG parental inactive
NC(=O)CC[C@H](NC(=O)c1ccc(F)cc1)C(=O)OCC(=O)NCc1ccc2c(c1)OCO2	GalR3 antagonist 26 | GalR3 conf inactive | CNG parental inactive
CN(C)S(=O)(=O)c1cccc(-c2nnc(SCc3cc(Cl)cc4c3OCOC4)n2N)c1	none
Cc1cccc(NC(=O)CN(C)S(=O)(=O)c2ccc(-c3ccc(=O)[nH]n3)s2)c1C	GalR3 antagonist 80.0 | GalR3 conf inactive | CNG parental inactive
Cc1ccc(NC(=O)c2cccc(N3C(=O)C4C5CCC(C5)C4C3=O)c2)c(C)c1 (stereo not drawn)	none
CC(=O)Nc1ccc2c(c1)CCc1ccccc1-2	none
C=CCNC(=O)/C(=C/c1cn(-c2ccccc2)nc1-c1cccc([N+](=O)[O-])c1)NC(=O)c1ccccc1	GalR3 antagonist 16 | GalR3 conf inactive | CNG parental inactive
O=C(COC(=O)/C=C/c1ccco1)NCc1ccco1	GalR3 antagonist 15.4 | GalR3 conf inactive | CNG parental inactive
FC(F)(F)c1cnc(N2CCN(C(=S)NCc3ccccc3)CC2)c(Cl)c1	none
C#CCOCCOCCOCCNc1nc(N2CCN(C(=O)[C@H]([C@@H](C)CC)n3cc(CCC(=O)O)nn3)CC2)nc(N2CCN(C(=O)[C@H](CCCCN)n3cc(CCC(=O)O)nn3)CC2)n1	none (no result: GalR3 antagonist) | GalR3 conf inactive | CNG parental inactive
O=C(N/N=C/c1cccc2ccccc12)c1ccncc1	none
O=S(=O)(NCC1CN(S(=O)(=O)c2c(F)cccc2F)C1)c1ccc2c(c1)OCCO2	GalR3 antagonist 72.7 | GalR3 conf 103.0 | CNG parental inactive
COc1cc(-c2ccc(=O)[nH]n2)ccc1OC(F)F	GalR3 antagonist 16 | GalR3 conf 34 | CNG parental inactive
CC(=O)OCCNc1cc(Sc2nc3ccccc3[nH]2)c2nonc2c1[N+](=O)[O-]	GalR3 antagonist 45.7 | GalR3 conf 31.7 | CNG parental inactive
CCOC(=O)C1CCN(C(=O)Cc2cccc3ccccc23)CC1	GalR3 antagonist 16.0 | GalR3 conf inactive | CNG parental inactive
COc1cccc(NC(=O)CSc2nc3ccccc3c3nc4ccccc4n23)c1	none
COc1ccc(Cn2c(-c3ccc(OC)c(O)c3)nc3ccccc32)cc1O	none
O=C(Cc1cccc(NC(=O)C2CCCN(C(=O)C3CCC3)C2)c1)Nc1ccc(C(=O)N2CCCCC2)cc1 (stereo not drawn)	none
CCOC(=O)C1=NNC(=O)C1	none
COc1ccc(-c2ccc(=O)[nH]n2)cc1	none (no result: GalR3 antagonist, SRC2 inh, COUP-TFII inh)
COc1ccc(C2CC(c3ccc4ccccc4c3)=NN2C(=O)CN2CCC(C(N)=O)CC2)cc1 (stereo not drawn)	GalR3 antagonist 14.0 | GalR3 conf inactive | CNG parental 3.0
N#C/C(=C\c1cc2c(cc1Br)OCO2)c1ccc(C(=O)O)cc1	GalR3 antagonist 17 | GalR3 conf inactive | CNG parental 1.2
O=C(O)/C=C/C(=O)c1ccc2c(c1)CCc1ccccc1-2	GalR3 antagonist 24.6 | GalR3 conf 15.7 | CNG parental inactive
CC(C)NC(=O)C12CC3CC(C1)CC(C(=O)NC(C)C)(C3)C2	none
COc1cccc(CN2CCNC(=O)C2CC(=O)N(C)C2CCCCC2)c1 (stereo not drawn)	none
CCS(=O)c1ccccc1C(=O)OCC(=O)Nc1cccc(S(=O)(=O)N2CCCCC2)c1 (stereo not drawn)	GalR3 antagonist 92 | GalR3 conf 96 | CNG parental inactive
Cc1ccccc1C(=O)Nc1cccc(NC(=O)c2cccnc2)c1	none
COc1ccc(C(=O)NCC(=O)OCC(=O)c2ccc3c(c2)NC(=O)CO3)cc1OC	GalR3 antagonist 72.5 | GalR3 conf inactive | CNG parental inactive
Cc1nc2sc(C#N)c(N)c2c2c1CCCC2	GalR3 antagonist 26.9 | GalR3 conf 34.4 | CNG parental inactive
COc1ccc(C(O)c2nccc3cc(OC)c(OC)cc23)cc1OC (stereo not drawn)	GalR3 antagonist 17 | GalR3 conf inactive | CNG parental inactive
COc1ccc(NC(=O)CCNC(=O)Cn2cnc3ccccc3c2=O)c(OC)c1	none
COc1ccc(Nc2sc(C(=O)c3ccc(Cl)cc3)c(N)c2C(=O)Nc2ccccc2OC)cc1	none
COc1cc(C2Nc3ccc4ncccc4c3C3=C2C(=O)CCC3)cc(OC)c1O (stereo not drawn)	GalR3 antagonist 13.2 | GalR3 conf inactive | CNG parental inactive
O=C(NCc1ccccn1)C1CCC(=O)N(Cc2ccc(Cl)cc2)C1 (stereo not drawn)	none
Cc1nc(-c2ccc(C(=O)Nc3cccc(Br)c3)cc2)cs1	GalR3 antagonist 98 | GalR3 conf 102 | CNG parental inactive
COCCNC(=O)/C(C#N)=C/c1c(N2CC(C)OC(C)C2)nc2ccccn2c1=O (stereo not drawn)	GalR3 antagonist 25 | GalR3 conf inactive | CNG parental inactive
Cc1nc(-c2cccc(NC(=O)c3ccc(-n4nccc4C)cc3)c2)cs1	none
COc1ccc2[nH]c3c(=O)n(CCCCC(=O)NCCC(C)C)c(=S)[nH]c3c2c1	GalR3 antagonist 13 | GalR3 conf inactive | CNG parental inactive
CCN1C(=O)[C@@H]2[C@@H](c3ccc(-c4ccc(Cl)c(Cl)c4)c(OC)c3)N3CCCC[C@@]3(C(=O)OC)[C@@H]2C1=O	GalR3 antagonist 13.1 | GalR3 conf inactive | CNG parental 1.9
Cc1ccc2nccc(C(=O)N3CCCC(N4CCN(c5ccc(F)cc5)CC4)C3)c2c1 (stereo not drawn)	none
COc1ccc(CC2(CO)CCN(Cc3cnn(-c4ccc(F)cc4)c3)CC2)cc1	GalR3 antagonist 16.6 | GalR3 conf inactive | CNG parental 1.5
CCC(=O)c1ccc(OCC(=O)Nc2cccc(S(=O)(=O)N3CCCCCC3)c2)cc1	GalR3 antagonist 98 | GalR3 conf 97 | CNG parental inactive
Cc1cccc(NC(=O)CCS(=O)(=O)c2ccccc2)n1	none
Cc1cc2c(ccc3c2no[n+]3[O-])nn1	GalR3 antagonist 14 | GalR3 conf 13 | CNG parental inactive

Source: PubChem BioAssay
